Measurements: PubChem BioAssay AID1159580 (chemical genetic matrix, 2015)
“And” between values parts separate entries of the source, which are not always exact repeats. Equal values may be shown once. Out of some 5,500 compounds screened, about 2,000 (36%) were called active. About 18% were inconclusive and are not listed. No stated cut-off is given here; in the data, active means normalized growth mostly below about 0.91 (no sharp cut-off); inconclusive means no clear call, values can overlap the other calls; inactive means mostly above about 0.92. This is one part of the list.

Assay: chemical genetic growth profiling, strain panel (AID 1159580);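 further: tested at 20 µM; growth read once vehicle control cultures reached saturation at 30 °C; 1 = growth at the plate median or of vehicle wells; lower values mean less growth of the strain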
Conditions: S. cerevisiae deletion strains, growth OD

Measured: normalized growth

COc1ccc(C(CN(C)C)C2(O)CCCCC2)cc1 (stereo unspecified)
inactive: locus YAL013W, strain DEP1, hits give low values 1.01 | locus YAL021C, strain ccr4, hits give low values 0.976 | locus YAL026C, strain drs2, hits give low values 0.995 | locus YAL030W, strain snc1, hits give low values 0.988 | locus YBL061C, strain skt5, hits give low values 0.992 | locus YBR009C, strain hhf1, hits give low values 1.01 | locus YBR021W, strain FUR4, hits give low values 1.02 | locus YBR023C, strain chs3, hits give low values 1.01 | locus YBR171W, strain sec66, hits give low values 0.982 | locus YBR229C, strain ROT2, hits give low values 1.01 | locus YBR231C, strain swc5, hits give low values 1.03 | locus YBR279W, strain paf1, hits give low values 1.01 | locus YCL011C, strain gbp2, hits give low values 0.994 | locus YCL016C, strain dcc1, hits give low values 1.01 | locus YCL029C, strain bik1, hits give low values 0.979 | locus YCL069W, strain vba3, hits give low values 0.974 | locus YCR088W, strain abp1, hits give low values 0.99 | locus YDL005C, strain med2, hits give low values 0.978 | locus YDL035C, strain GPR1, hits give low values 1.02 | locus YDL040C, strain nat1, hits give low values 0.962 | locus YDL074C, strain BRE1, hits give low values 1.03 | locus YDL101C, strain DUN1, hits give low values 1.02 | locus YDL134C, strain PPH21, hits give low values 1.02 | locus YDL185W, strain tfp1, hits give low values 0.997 | locus YDL192W, strain arf1, hits give low values 0.991 | locus YDR001C, strain nth1, hits give low values 0.986 | locus YDR069C, strain doa4, hits give low values 0.973 | locus YDR101C, strain arx1, hits give low values 0.986 | locus YDR137W, strain rgp1, hits give low values 0.971 | locus YDR150W, strain NUM1, hits give low values 1.01 | locus YDR159W, strain sac3, hits give low values 0.974 | locus YDR162C, strain NBP2, hits give low values 0.985 | locus YDR195W, strain ref2 0.975 | locus YDR297W, strain sur2, hits give low values 0.994 | locus YDR318W, strain mcm21, hits give low values 0.996 | locus YDR334W, strain swr1, hits give low values 0.97 | locus YDR335W, strain msn5, hits give low values 0.996 | locus YDR388W, hits give low values 0.988 | locus YDR392W, strain spt3, hits give low values 0.985 | locus YDR502C, strain sam2, hits give low values 0.99 | locus YEL003W, strain gim4, hits give low values 0.976 | locus YEL037C, strain rad23, hits give low values 0.974 | locus YEL061C, strain CIN8 (second series), hits give low values 0.98 | locus YEL061C, strain CIN8, hits give low values 1.01 | locus YER015W, strain faa2, hits give low values 1.01 | locus YER016W, strain bim1, hits give low values 0.972 | locus YER110C, hits give low values 0.99 | locus YER111C, strain swi4, hits give low values 0.994 | locus YER155C, strain BEM2 (second series), hits give low values 0.962 | locus YER155C, strain BEM2, hits give low values 0.987 | locus YER167W, strain BCK2, hits give low values 1.01 | locus YFR010W, strain ubp6, hits give low values 0.987 | locus YGL078C, strain dbp3, hits give low values 0.989 | locus YGL086W, strain mad1, hits give low values 0.996 | locus YGL167C, strain pmr1, hits give low values 0.979 | locus YGL173C, strain kem1, hits give low values 0.987 | locus YGL227W, strain vid30, hits give low values 0.988 | locus YGL240W, strain doc1, hits give low values 0.992 | locus YGL248W, strain PDE1, hits give low values 1.01 | locus YGL253W, strain hxk2, hits give low values 0.999 | locus YGR078C, strain PAC10, hits give low values 1 | locus YGR135W, strain pre9, hits give low values 0.985 | locus YGR229C, strain SMI1, hits give low values 1.02 | locus YGR252W, strain gcn5, hits give low values 0.973 | locus YHR013C, strain ard1, hits give low values 0.932 | locus YHR027C, strain rpn1, hits give low values 0.987 | locus YHR030C, strain SLT2, hits give low values 1.01 and 1 | locus YHR079C, strain IRE1 (second series), hits give low values 0.99 | locus YHR079C, strain IRE1, hits give low values 1.01 | locus YHR094C, strain hxt1, hits give low values 0.997 | locus YHR129C, strain ARP1, hits give low values 1.01 | locus YHR142W, strain chs7, hits give low values 0.974 | locus YHR200W, strain rpn10, hits give low values 0.996 | locus YIL066C, strain RNR3, hits give low values 1.01 | locus YIL073C, strain SPO22, hits give low values 1.04 | locus YIL125W, strain kgd1, hits give low values 0.998 | locus YIR030C, strain dcg1, hits give low values 0.986 | locus YJL092W, strain hpr5, hits give low values 0.976 | locus YJL095W, strain BCK1 (second series), hits give low values 0.984 | locus YJL095W, strain BCK1, hits give low values 1.01 and 0.997 | locus YJL115W, strain asf1, hits give low values 0.958 | locus YJL129C, strain trk1, hits give low values 0.989 | locus YJL134W, strain LCB3, hits give low values 1.01 | locus YJL154C, strain vps35, hits give low values 0.974 | locus YJL164C, strain tpk1, hits give low values 1 | locus YJL166W, strain qcr8, hits give low values 0.971 | locus YJL168C, strain set2, hits give low values 0.997 | locus YJL187C, strain SWE1 (second series), hits give low values 1.01 | locus YJR043C, strain POL32, hits give low values 1 | locus YJR066W, strain TOR1, hits give low values 0.979 | locus YJR075W, strain HOC1, hits give low values 1.02
